# Compounds with a hit are over-represented: about 11% of the library has one in this group of screens.
# VP16 counter = counter-screen for ROR gamma inhibitors: Gal4-VP16 reporter; Drosophila S2 Gal4-VP16 UAS-luciferase, luminescence, 20 h; Potency, µM (top dose mostly 53.6 µM), without a hit: at the top dose activity, negative = inhibition, hits mostly inhibitors; 310,000 tested, 3.5% active;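 also: Gal4-VP16 expression switched on by copper sulfate through the metallothionein promoter; potency is read from the fitted curve at half-maximal effect; % is scaled to controls: 0 for no effect and ±100 for the full control effect; nearly all actives have a fitted effect of over 50% in size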
# RORg inh = inhibitors of mouse ROR gamma transcriptional activity | Drosophila S2 Gal4-RORgamma UAS-luciferase reporter, 20 h | Potency, µM (top dose mostly 53.6 µM), for inactives: at the top dose activity change, negative = inhibition, usual class: inhibitors | 310,000 tested, 5.4% active | AID 2551; also: potency is read from the fitted curve at half-maximal effect; % is scaled to controls: 0 for no effect and ±100 for the full control effect; nearly all actives have a fitted effect of over 60% in size
# Target sequence (P51450 whole entry, looked up, the tested form may be a part): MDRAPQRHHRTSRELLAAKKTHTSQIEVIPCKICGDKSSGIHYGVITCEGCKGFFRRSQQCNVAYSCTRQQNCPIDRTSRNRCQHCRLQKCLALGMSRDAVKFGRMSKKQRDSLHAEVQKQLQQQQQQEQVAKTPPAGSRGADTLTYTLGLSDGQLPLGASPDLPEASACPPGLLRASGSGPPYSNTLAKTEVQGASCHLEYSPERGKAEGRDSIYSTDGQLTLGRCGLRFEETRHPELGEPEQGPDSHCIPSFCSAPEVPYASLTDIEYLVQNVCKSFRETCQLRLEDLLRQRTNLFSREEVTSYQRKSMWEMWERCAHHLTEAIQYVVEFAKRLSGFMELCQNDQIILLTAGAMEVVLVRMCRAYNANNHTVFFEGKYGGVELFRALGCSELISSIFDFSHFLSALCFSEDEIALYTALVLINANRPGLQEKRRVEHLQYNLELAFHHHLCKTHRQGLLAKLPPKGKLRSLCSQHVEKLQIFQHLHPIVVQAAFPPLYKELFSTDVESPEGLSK
#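 Drosophila S2 cells stably expressing Gal4-DBD/mouse RORγ fusion under metallothionein promoter plus UAS-luciferase; compound 1 h, then 700 uM CuSO4 induction for 20 h at ambient temperature; inhibition read as reduced luminescence.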
# IL1B secr inh = inflammasome signaling inhibition, IL-1 beta readout. THP-1 LPS/ATP IL-1B secretion, AlphaLISA, 16 h; active compounds read low. activity change, % at 57.5 µM. 360,000 tested, 4.7% active. AID 743279; in the data active = activity change below about -50%; inconclusive = mostly about -30% to -49%; also: % is scaled to controls: 0 for no effect and ±100 for the full control effect
#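 Secreted IL-1B measured by AlphaLISA bead assay after 16 h compound exposure of THP-1 cells; compounds (final up to 57.5 uM) added 1 h before LPS (250 ng/mL) and ATP (1.25 mM) stimulation; lower signal means less secretion.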
# SW480 rereplic = inducers of DNA re-replication in SW480 colon cancer cells. 340,000 tested, 1.8% active. Potency, µM (top dose mostly 46.1 µM), for inactives: at the highest dose re-replication activation, actives largely listed as activators. SW480 DNA re-replication, Hoechst DNA content imaging, 48 h; also: potency is read from the fitted curve at half-maximal effect; % of control where 0% means no effect; nearly all actives have a fitted effect of over 55% in size
#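 Per well, 250 cells were exposed to pinned compound for 48 hr. Nuclear DNA was visualised with Hoechst (40 min, 37 C) and total object intensity recorded by fluorescence scanning.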
# MCF10A rereplic = inducers of DNA re-replication in MCF 10A breast cells; MCF 10A DNA re-replication, Hoechst nuclear intensity, 48 h; Potency, µM (titrated, usually from 46.1 µM), without a hit: at the highest dose activity, positive = re-replication, actives largely listed as activators; 350,000 tested, 2.9% active; also: potency is read from the fitted curve at half-maximal effect; % of control where 0% means no effect; nearly all actives have a fitted effect of over 50% in size
# An asterisk follows results filed as active; ? = inconclusive; . = no result shown; [ ] = another dose, or the depositor's remark. Unless noted, calls follow the shape of the dose curve; as a rule, active = well fitted curve in the direction sought with a large enough effect; inconclusive = small, poorly fitted or top-dose-only effect, or another doubt; inactive = no such curve, though single readings can be large; an effect the other way counts as inactive or inconclusive.
SMILES,VP16 counter,RORg inh,IL1B secr inh,SW480 rereplic,MCF10A rereplic
COc1ccc(/C=N/NC(=S)Nc2ccccc2)cc1COc1ccc(Br)cc1,2.2µM*,0.32µM*,39,8%,?
CC(=O)NC12CC3CC(C1)CC(C(=O)N1CCN(S(=O)(=O)c4cccc(C(F)(F)F)c4)CC1)(C3)C2,.,.,1,3%,3%
O=C(CCCc1nc2ccccc2s1)N1CCN(c2ccccc2)CC1,4µM*,0%,34,-2%,2%
COc1ccc(N2C(=O)N3[C@@H]4c5ccccc5OC[C@@H]4[C@@H](c4ccccc4)[C@@]3(C)C2=O)cc1,.,.,-1,17%,6%
COc1ccc(-c2c[n+]3c(n2-c2ccc(C)cc2)CCCCC3)cc1,11µM*,-61%,-79*,11%,-3%
CCOc1ccc2nc(NC(=O)C3CCCN(S(=O)(=O)c4cccs4)C3)sc2c1 (configuration not stated),11%,?,-58*,1%,22%
COc1ccc(C(=O)Nc2ccccc2C(=O)N/N=C/c2cccc3ccccc23)cc1,0.79µM*,1µM*,37,14%,6%
CC1CCCN(S(=O)(=O)c2ccc(NC(=O)Cn3nnc(-c4ccccc4F)n3)cc2)C1 (configuration not stated),2%,56%,-3,?,?
Cc1c(-c2ccccc2)nc2ccccc2c1C(=O)Oc1ccc([N+](=O)[O-])cc1,-2%,18%,-51*,0%,?
CCc1cc(-c2n[nH]c(=S)n2Cc2ccccc2)cs1,6.3µM*,3.2µM*,14,-1%,3%
CC(=O)Nc1ccc(N/C=C/C(=O)c2ccco2)cc1,?,?,2,-4%,-2%
CCN(CC)CCN(C(=O)/C=C/c1cccs1)c1nc2ccc(F)cc2s1,-9%,-40%,-78*,-8%,17%
CC(C)CC1C(=O)N(Cc2cn(Cc3ccco3)nn2)CCS(=O)(=O)N1Cc1ccc(-c2ccc(F)cc2)cc1 (configuration not stated),.,.,-72*,.,.
CN(C)/N=C/c1ccc(/C=N/NC(N)=S)o1,?,14µM*,9,-6%,7%
CC(OC(=O)CSCC(=O)Nc1ccc(Cl)cc1)C(=O)N(C)Cc1ccccc1 (configuration not stated),.,.,-5,-1%,?
CCCCc1ccc(NC(=O)C(=O)NCCN2CCN(Cc3ccc([N+](=O)[O-])cc3)CC2)cc1,-28%,?,1,10%,3.3µM*
COc1ccc(-c2nn(-c3ccccc3)cc2/C=N/NC(=S)NC(C)C)cc1OC,2.2µM*,1.4µM*,?,?,-31%
CCc1nc2ccc(Cc3ccc4nc(CC)[nH]c4c3)cc2[nH]1,-24%,33%,-10,3.3µM*,1%
COc1cc2ncnc(NCc3ccccc3)c2cc1OC,-10%,-38%,?,-4%,6.5µM*
CCCCN(C(=O)CCC(=O)O)C1CC(=O)N(c2ccc(OCCC)cc2)C1=O (configuration not stated),-10%,-18%,-7,-3%,-5%
O=C(Nc1nnc(-c2ccc(F)cc2)s1)Nc1ccccc1F,-14%,4%,22,-19%,-4%
O=C(COC(=O)c1cccc(S(=O)(=O)N2CCOCC2)c1)NC1CCCCC1,.,.,-2,.,.
Cc1csc(-c2nc3ccccc3n2C(C(=O)NC(C)(C)C)c2cc3ccccc3o2)c1 (configuration not stated),.,.,-19,.,.
CC(=O)Nc1ccc(Oc2cc(N)cc([N+](=O)[O-])c2)cc1,10%,35%,10,17%,0%
C/C(=N\NC(=O)CN(c1ccccc1)S(C)(=O)=O)c1ccccc1O,3.5µM*,0.71µM*,112,2%,-1%
SMILES,VP16 counter,RORg inh,IL1B secr inh,SW480 rereplic,MCF10A rereplic
O=C(CCS(=O)(=O)c1ccccc1)Nc1ncc([N+](=O)[O-])s1,?,?,-76*,7.3µM*,4.6µM*
CC(C)(C)S(=O)N1Cc2cc(C(=O)N3CCc4ccccc4C3)nc(-c3cccc(-c4cccnc4)c3)c2[C@@H]1CCO (some centres not stated),.,.,-20,.,.
Fc1cccc(NC(=S)Nc2cccnc2)c1,14%,-9%,14,-38%,-40%
COc1ccc(-c2cc(C(=O)NCC3CCCCC3)[nH]n2)c(C)c1,.,.,-9,.,.
CC1(C)Cc2c(sc(NC(=O)COc3ccc(Cl)cc3)c2C(N)=O)C(C)(C)N1,-8%,-6%,-16,-4%,7%
COc1cc(/C=C2\SC(N)=NC2=O)cc(Cl)c1O,-3%,-4%,8,-3%,0%
Cc1cc(NC(=S)Nc2cccnc2)ccc1Br,?,13µM*,-3,?,13%
CCOc1ccc2[nH]c(C(=O)N/N=C/c3ccccc3OC)cc2c1,-4%,0%,-8,15µM*,5.2µM*
CC1=NN(C(N)=S)C(=O)C1N=Nc1c(C)n(C)n(-c2ccccc2)c1=O (configuration not stated),.,.,5,-11%,-2%
O=S(=O)(NNc1cccc(Cl)n1)c1ccc(Cl)cc1,.,.,26,1%,-8%
CC(C)(C)N(C(=O)Cn1nnc(-c2ccc(F)cc2)n1)C(C(=O)NC1CCCC1)c1ccncc1 (configuration not stated),1%,-7%,-25,3%,11%
Cc1ccc(C(=O)CCC(=O)Nc2ccc(C)cn2)cc1,.,.,-16,-7%,1%
Cc1ccccc1Nc1nc(-c2sc(NC(=O)c3cccc(Cl)c3)nc2C)cs1,?,13µM*,.,.,.
COc1ccccc1C1(CC(=O)Nc2nccs2)CCOC(C(C)C)C1 (configuration not stated),-8%,11µM*,39,?,28%
CCN(CC(=O)Nc1cccc(OC)c1)C(=O)c1cnc(Cl)c(Cl)c1,-14%,-1%,-83*,-26%,-3%
N#C/C(=C\c1ccccc1Br)C(=O)NC1CC1,-4%,-9%,-9,-6%,-3%
COC(=O)COc1ccc(/C=N/NC(=O)c2ccc(N(Cc3ccccc3)S(C)(=O)=O)cc2)cc1,?,?,-95*,8%,?
Cc1ccc(C(=O)N2CCC3CC2c2cc(-c4ccc5c(c4)OCO5)ccc23)cc1 (configuration not stated),.,.,3,-44%[9.22 µM],?
Clc1cccc(Cc2c(-c3ccco3)nc3ccc(Cl)cn23)c1,.,.,-59*,.,.
O=C(Nc1ccc(OC(F)(F)F)cc1)N1CCN(c2ccnc3cc(Cl)ccc23)CC1,28µM*,?,?,20%,?
Nc1ccccc1C(=O)N(Cc1ccccc1)Cc1ccccc1,3%,-11%,-10,-6%,13%
CSc1ncccc1C(=O)OCC(=O)Nc1cccc(S(=O)(=O)N2CCOCC2)c1,.,.,44,-7%,-24%
CSCCC(NC(=O)COc1ccccc1)C(=O)N1CC(C)OC(C)C1 (configuration not stated),.,.,-11,-15%,-1%
C=CCN1CCCC1CNC(=O)c1cc(S(N)(=O)=O)cc(OC)c1OC (configuration not stated),-5%,-23%,.,0%,7%
Cc1ccc(C(=O)N/N=C/c2ccc(-c3cccc(C(F)(F)F)c3)o2)cn1,10µM*,3.5µM*,3,7.3µM*,9.2µM*

# Bioassay records deposited in PubChem by National Center for Advancing Translational Sciences (NCATS).
